Data reported in PubChem BioAssay (NCI).
This is part of a sample that, as a whole, favours compounds with a hit. Of some 83,000 tested, about 20% had one in any assay.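 96-well plates, one dose, 48 hours. Percent growth reported; active if below 10.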 Activity calls are given as the source filed them.

Columns and labels:
Test in all cases: NCI-60 one-dose screen, 48 h (100 = growth as untreated, 0 = no growth, -100 = all killed)
Settings in all cases: 10 µM unless noted
SK-MEL-2 melanoma = test system: SK-MEL-2 melanoma
EKVX NSCLC = test system: EKVX NSCLC
SN12C renal = test system: SN12C renal
UO-31 renal = test system: UO-31 renal
TK-10 renal = test system: TK-10 renal
ACHN renal = test system: ACHN renal
CAKI-1 renal = test system: CAKI-1 renal
A498 renal = test system: A498 renal
CCRF-CEM leukemia = test system: CCRF-CEM leukemia
MOLT-4 leukemia = test system: MOLT-4 leukemia
SR leukemia = test system: SR leukemia
RPMI-8226 leukemia = test system: RPMI-8226 leukemia
OVCAR-8 ovarian = test system: OVCAR-8 ovarian
OVCAR-5 ovarian = test system: OVCAR-5 ovarian
OVCAR-4 ovarian = test system: OVCAR-4 ovarian
SK-OV-3 ovarian = test system: SK-OV-3 ovarian
IGROV1 ovarian = test system: IGROV1 ovarian
OVCAR-3 ovarian = test system: OVCAR-3 ovarian
HS 578T breast = test system: HS 578T breast
NCI/ADR-RES ovarian = test system: NCI/ADR-RES ovarian

Measured: growth

O=S(=O)(NCCCNc1nccc(-c2[nH]c(-c3ccccc3)nc2-c2ccc(F)c(O)c2)n1)c1cccc2ccccc12
inactive: SK-MEL-2 melanoma 17.1% | EKVX NSCLC 82% | SN12C renal 63.2% | UO-31 renal 75.2% | TK-10 renal 72.5% | ACHN renal 59.6% | CAKI-1 renal 77.2% | A498 renal 73.1% | CCRF-CEM leukemia 17% | MOLT-4 leukemia 31.4% | SR leukemia 28.6% | OVCAR-8 ovarian 54.3% | OVCAR-5 ovarian 146% | OVCAR-4 ovarian 81.9% | SK-OV-3 ovarian 103% | IGROV1 ovarian 58.3% | OVCAR-3 ovarian 88.4% | HS 578T breast 40.7% | NCI/ADR-RES ovarian 91.1%
active: RPMI-8226 leukemia 4.6%

CCOC(=O)c1ccccc1NC1=C(Cl)C(=O)c2nc(C)ccc2C1=O
inactive: SK-MEL-2 melanoma 112% | EKVX NSCLC 95.1% | SN12C renal 88.2% | UO-31 renal 91.9% | TK-10 renal 147% | ACHN renal 101% | CAKI-1 renal 98.6% | A498 renal 87.4% | CCRF-CEM leukemia 84.3% | MOLT-4 leukemia 84.8% | SR leukemia 102% | RPMI-8226 leukemia 99.3% | OVCAR-8 ovarian 100% | OVCAR-5 ovarian 101% | OVCAR-4 ovarian 83.6% | SK-OV-3 ovarian 108% | IGROV1 ovarian 91.4% | OVCAR-3 ovarian 90.6% | HS 578T breast 99% | NCI/ADR-RES ovarian 93.9%

O=C(CSc1nnc(-c2ccc(Cl)cc2)n1-c1ccccc1)Nc1ccccc1Cl
inactive: SK-MEL-2 melanoma 95.5% | EKVX NSCLC 69.7% | SN12C renal 29.4% | UO-31 renal 34.2% | TK-10 renal 85.1% | ACHN renal 21.7% | CAKI-1 renal 74.6% | A498 renal 104% | CCRF-CEM leukemia 76.7% | MOLT-4 leukemia 85.3% | SR leukemia 20.5% | RPMI-8226 leukemia 35.4% | OVCAR-8 ovarian 67.2% | OVCAR-5 ovarian 81.3% | SK-OV-3 ovarian 125% | IGROV1 ovarian 52.3% | OVCAR-3 ovarian 91.6% | HS 578T breast 58.8% | NCI/ADR-RES ovarian 54.8%
active: OVCAR-4 ovarian 8.39%

N#Cc1cnc2ccc(-c3cnc4n[nH]nc4c3)cc2c1N1CCc2cc(F)c(Cl)cc21
active: SK-MEL-2 melanoma -22.6% | EKVX NSCLC 3.17% | UO-31 renal 2.18% | TK-10 renal -11.4% | CAKI-1 renal 6.12% | A498 renal -11.8% | MOLT-4 leukemia -1.31% | SR leukemia 3.77% | OVCAR-4 ovarian -16.9% | SK-OV-3 ovarian -0.177% | IGROV1 ovarian -8.77% | HS 578T breast -10.7%
inactive: SN12C renal 14.8% | ACHN renal 13.6% | CCRF-CEM leukemia 10.6% | RPMI-8226 leukemia 15.8% | OVCAR-8 ovarian 16.7% | OVCAR-5 ovarian 31.6% | OVCAR-3 ovarian 26.2% | NCI/ADR-RES ovarian 45%

C#CCN(C)CCCOc1ccc(NC(=O)CCCCCCCCC(=O)NO)cc1Cl
inactive: SK-MEL-2 melanoma 96.7% | EKVX NSCLC 68.8% | SN12C renal 95.9% | UO-31 renal 51.7% | TK-10 renal 63.1% | ACHN renal 80.4% | CAKI-1 renal 78.6% | A498 renal 81.1% | CCRF-CEM leukemia 30.5% | MOLT-4 leukemia 43.2% | SR leukemia 32.7% | RPMI-8226 leukemia 40.2% | OVCAR-8 ovarian 53.4% | OVCAR-5 ovarian 68.8% | OVCAR-4 ovarian 74.3% | SK-OV-3 ovarian 84.8% | IGROV1 ovarian 71.5% | OVCAR-3 ovarian 73.7% | HS 578T breast 70.3% | NCI/ADR-RES ovarian 82.7%

Cn1cc(-c2nnc(N)nc2-c2c[nH]c3ccc(Br)cc23)c2cc(Br)ccc21
inactive: SK-MEL-2 melanoma 110% | EKVX NSCLC 103% | SN12C renal 110% | UO-31 renal 84.2% | TK-10 renal 78.7% | ACHN renal 94.7% | CAKI-1 renal 85.9% | A498 renal 93.6% | CCRF-CEM leukemia 108% | MOLT-4 leukemia 107% | SR leukemia 78.4% | RPMI-8226 leukemia 109% | OVCAR-8 ovarian 104% | OVCAR-5 ovarian 120% | OVCAR-4 ovarian 98.6% | SK-OV-3 ovarian 111% | IGROV1 ovarian 107% | OVCAR-3 ovarian 108% | HS 578T breast 91.4% | NCI/ADR-RES ovarian 110%

C#C[C@]1(O)CC[C@H]2[C@@H]3CC=C4c5sc(Nc6cc(C)cc(C)c6)nc5CC[C@]4(C)[C@H]3CC[C@@]21C
inactive: SK-MEL-2 melanoma 14% | SN12C renal 51.4% | TK-10 renal 62.8% | ACHN renal 34.3% | CAKI-1 renal 11% | CCRF-CEM leukemia 10.7% | SR leukemia 11.6% | OVCAR-8 ovarian 53% | OVCAR-5 ovarian 54.5% | OVCAR-4 ovarian 47.7% | IGROV1 ovarian 46.8% | OVCAR-3 ovarian 48.9% | NCI/ADR-RES ovarian 47.7%
active: EKVX NSCLC -3.54% | UO-31 renal 8.23% | A498 renal -3.87% | MOLT-4 leukemia 0.923% | RPMI-8226 leukemia -27.3% | SK-OV-3 ovarian -38.7% | HS 578T breast -10.8%

COC(=O)CCSC1=C(C)C(=O)c2ccccc2C1=O
inactive: SK-MEL-2 melanoma 107% | EKVX NSCLC 74.2% | SN12C renal 92.5% | UO-31 renal 64.6% | TK-10 renal 162% | ACHN renal 82.6% | CAKI-1 renal 80.4% | A498 renal 116% | CCRF-CEM leukemia 45.7% | MOLT-4 leukemia 31.8% | SR leukemia 71% | RPMI-8226 leukemia 45.3% | OVCAR-8 ovarian 85.8% | OVCAR-5 ovarian 104% | OVCAR-4 ovarian 75.6% | SK-OV-3 ovarian 97.7% | IGROV1 ovarian 80.8% | OVCAR-3 ovarian 69% | HS 578T breast 91.8% | NCI/ADR-RES ovarian 83.5%

CCNCCOc1ccc(/C(=C(/CC)c2ccc(Cl)cc2)c2ccc(OCCCN(C)C)cc2)cc1
active: SK-MEL-2 melanoma -84% | EKVX NSCLC -84.4% | SN12C renal -85.6% | UO-31 renal -95.6% | TK-10 renal -89.8% | ACHN renal -98% | CAKI-1 renal -75.1% | A498 renal -86.3% | CCRF-CEM leukemia -37.5% | MOLT-4 leukemia -62.6% | SR leukemia -36.8% | RPMI-8226 leukemia -36.2% | OVCAR-8 ovarian -81.7% | OVCAR-5 ovarian -93% | OVCAR-4 ovarian -88% | SK-OV-3 ovarian -93.8% | IGROV1 ovarian -82.3% | OVCAR-3 ovarian -77.4% | HS 578T breast -51.1% | NCI/ADR-RES ovarian -82.5%

CNC(=O)c1cc(-c2ccc(NC(=S)Nc3cccc(C(F)(F)F)c3)cc2)nc2cccnc12
inactive: SK-MEL-2 melanoma 103% | EKVX NSCLC 98.1% | SN12C renal 97.3% | UO-31 renal 81.8% | TK-10 renal 102% | ACHN renal 94.8% | CAKI-1 renal 91.3% | A498 renal 88.8% | CCRF-CEM leukemia 88% | MOLT-4 leukemia 117% | SR leukemia 80.8% | RPMI-8226 leukemia 95.2% | OVCAR-8 ovarian 93.9% | OVCAR-5 ovarian 102% | OVCAR-4 ovarian 96.6% | SK-OV-3 ovarian 105% | IGROV1 ovarian 103% | OVCAR-3 ovarian 109% | HS 578T breast 105% | NCI/ADR-RES ovarian 95.3%

Cc1ccc2c(n1)C(=O)C(Cl)=C(Nc1cc(C(F)(F)F)cc(C(F)(F)F)c1)C2=O
inactive: SK-MEL-2 melanoma 74.5% | EKVX NSCLC 78% | SN12C renal 92.1% | TK-10 renal 106% | CAKI-1 renal 81.4% | A498 renal 80.4% | OVCAR-8 ovarian 87.8% | OVCAR-5 ovarian 109% | SK-OV-3 ovarian 110% | IGROV1 ovarian 27.8% | OVCAR-3 ovarian 37.3% | HS 578T breast 92.8% | NCI/ADR-RES ovarian 99.7%
active: UO-31 renal 9.71% | ACHN renal -64.9% | CCRF-CEM leukemia 4.75% | MOLT-4 leukemia 9.31% | SR leukemia 7.46% | RPMI-8226 leukemia 6.65% | OVCAR-4 ovarian -84.8%

NC1=NC2(CCCC2)N(c2ccc(S(=O)(=O)Nc3nccs3)cc2)C(N)=N1
inactive: SK-MEL-2 melanoma 116% | EKVX NSCLC 98.7% | SN12C renal 102% | UO-31 renal 83.6% | TK-10 renal 104% | ACHN renal 103% | CAKI-1 renal 93.6% | A498 renal 120% | CCRF-CEM leukemia 95.9% | MOLT-4 leukemia 102% | SR leukemia 98.2% | RPMI-8226 leukemia 94.1% | OVCAR-8 ovarian 105% | OVCAR-5 ovarian 101% | OVCAR-4 ovarian 110% | SK-OV-3 ovarian 114% | IGROV1 ovarian 103% | OVCAR-3 ovarian 116% | HS 578T breast 109% | NCI/ADR-RES ovarian 100%

CC(C)=CCC[C@](C)(O)[C@H]1CC[C@]2(C)[C@@H]1CC[C@@H]1[C@@]3(C)CC[C@H](N)C(C)(C)[C@@H]3CC[C@]12C
active: CCRF-CEM leukemia 0.154% | MOLT-4 leukemia 4.46% | SR leukemia -24.4% | RPMI-8226 leukemia -9.63%
inactive: SK-MEL-2 melanoma 109% | EKVX NSCLC 73.4% | SN12C renal 96.1% | UO-31 renal 77.1% | TK-10 renal 127% | ACHN renal 91.7% | CAKI-1 renal 67.8% | A498 renal 106% | OVCAR-8 ovarian 98.1% | OVCAR-5 ovarian 108% | OVCAR-4 ovarian 97.5% | SK-OV-3 ovarian 104% | IGROV1 ovarian 93.3% | OVCAR-3 ovarian 107% | HS 578T breast 94.6% | NCI/ADR-RES ovarian 88.9%

CC(=O)Nc1ccccc1-c1nc2ccccc2s1
inactive: SK-MEL-2 melanoma 104% | EKVX NSCLC 96.1% | SN12C renal 92.5% | UO-31 renal 89.1% | TK-10 renal 97.7% | ACHN renal 102% | CAKI-1 renal 95.4% | A498 renal 84.4% | CCRF-CEM leukemia 98.4% | MOLT-4 leukemia 104% | SR leukemia 110% | RPMI-8226 leukemia 113% | OVCAR-8 ovarian 103% | OVCAR-5 ovarian 102% | OVCAR-4 ovarian 97.4% | SK-OV-3 ovarian 108% | IGROV1 ovarian 101% | OVCAR-3 ovarian 112% | HS 578T breast 106% | NCI/ADR-RES ovarian 98.5%

COc1ccccc1Cn1cc(C#N)c(N)c1C(=O)c1ccc(Br)cc1
inactive: SK-MEL-2 melanoma 98.6% | EKVX NSCLC 85.2% | SN12C renal 92.1% | UO-31 renal 78.1% | TK-10 renal 108% | ACHN renal 96.6% | CAKI-1 renal 80.6% | A498 renal 77.7% | CCRF-CEM leukemia 91.4% | MOLT-4 leukemia 85.4% | SR leukemia 112% | RPMI-8226 leukemia 93.7% | OVCAR-8 ovarian 98.3% | OVCAR-5 ovarian 104% | OVCAR-4 ovarian 73.8% | SK-OV-3 ovarian 107% | IGROV1 ovarian 91.6% | OVCAR-3 ovarian 104% | HS 578T breast 94.4% | NCI/ADR-RES ovarian 93.6%
